Records with an inconclusive call do not appear. Active and inactive are the calls of the source. The call rests on the fitted dose curve.

The test is described as follows: Validation screen for inhibitors of Lassa infection (AID 463096). The conditions noted are these: Lassa virus infection, cell-based; series mostly up to 46.1 µM.
On to `Cc1ccc(Cl)c(Nc2ccccc2C(=O)O)c1Cl`, for which the call was inactive.

Turning to `CC(C)(Oc1ccc(C2CC2(Cl)Cl)cc1)C(=O)O` (centres undefined), the compound was classed as inactive.

`C=CC(N)CCC(=O)O` (centres undefined): the result was inactive.

On to `CC(=O)OC(C)C[N+](C)(C)C` (centres undefined), for which the call was inactive.

On to `CN(C)C(=O)Oc1ccc[n+](C)c1`, for which the compound was called inactive.

In the case of `NCCCCCC(=O)O`, the call was inactive.

As for `CC(C)NCC(O)c1cc(O)cc(O)c1` (centres undefined), the call was inactive.

Turning to `C[C@](N)(Cc1ccc(O)cc1)C(=O)O`, the result was inactive.

With `C[N+](C)(C)CCOC(N)=O`, the outcome was inactive.

Take `NC(=O)c1cnccn1`: the compound was called inactive.

`CCn1cc(C(=O)O)c(=O)c2cc(F)c(N3CCNC(C)C3)c(F)c21` (centres undefined): the call was inactive.

As to `CC(CCc1ccc(O)cc1)NCCc1ccc(O)c(O)c1` (centres undefined), the compound was classed as inactive.

As for `O=c1[nH]cnc2[nH]ncc12`, the result was inactive.

`CCN(CC)CCOC(=O)c1ccc(N)cc1`: the outcome was inactive.

`NC1CCN(c2cccc(Cl)n2)CC1`: the result was inactive.

For `CC(C)(C)NCC(O)c1cc(O)cc(O)c1` (centres undefined), the outcome was inactive.

On to `CC(=O)c1ccc(S(=O)(=O)NC(=O)NC2CCCCC2)cc1`, for which the compound was classed as inactive.

For the compound `NC(Cc1ccc(Cl)cc1)C(=O)O` (centres undefined), the compound was called inactive.

Regarding `COCCOC(=O)C1=C(C)NC(C)=C(C(=O)OC(C)C)C1c1cccc([N+](=O)[O-])c1` (centres undefined), the call was inactive.

Turning to `NC(N)=Nc1nc(CSCC/C(N)=N/S(N)(=O)=O)cs1`, the outcome was inactive.

Regarding `O=C1NCC2(CCN(CCc3ccccc3)CC2)O1`, the compound was called inactive.

Consider `CN=C(NC#N)NCCSCc1nc[nH]c1C`, for which the result was inactive.

Regarding `C1COC(NC(C2CC2)C2CC2)=N1`, the compound was called inactive.

On to `O=C(NCC1CCCCN1)c1cc(OCC(F)(F)F)ccc1OCC(F)(F)F` (centres undefined), for which the outcome was inactive.

For the compound `CC(=O)N1CCN(c2ccc(OC[C@H]3CO[C@](Cn4ccnc4)(c4ccc(Cl)cc4Cl)O3)cc2)CC1`, the result was inactive.

For `C[N+](C)(C)CCCCCC[N+](C)(C)C`, the compound was called inactive.

Turning to `Cc1nnc(SCC2=C(C(=O)O)N3C(=O)[C@@H](NC(=O)Cn4cnnn4)[C@H]3SC2)s1`, the outcome was inactive.

In the case of `O=C(O)CN(CCN(CC(=O)O)CC(=O)O)CCN(CC(=O)O)CC(=O)O`, the result was inactive.

With `CCCCCCCCCCCCCCCC(=O)NCCO`, the compound was called inactive.

As for `Cc1nc2ccccn2c(=O)c1CCN1CCC(C(=O)c2ccc(F)cc2)CC1`, the compound was classed as inactive.

For `NC(=O)N1c2ccccc2C=Cc2ccccc21`, the call was inactive.

With `CC[N+](CC)(CC)CCOc1cccc(OCC[N+](CC)(CC)CC)c1OCC[N+](CC)(CC)CC`, the outcome was inactive.

On to `COc1cc(-c2ccc(=O)[nH]n2)ccc1OC(F)F`, for which the result was inactive.

As for `CCN(Cc1ccncc1)C(=O)C(CO)c1ccccc1` (centres undefined), the result was inactive.

For the origin of these results see PubChem BioAssay (NCATS).
